# Compound activity (PubChem BioAssay)
# Shown are actives, neighbours in structure and some others; about 13% of the full set was active somewhere.
# Lmaj promast: inhibitors of Leishmania major promastigote growth; Leishmania major promastigotes, resazurin fluorescence viability; inhibition, % at 10 µM; 200,000 tested, 9% active; in the data active = inhibition above about 50%;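 note: promastigotes grown with compound for 44 hours at 28 °C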
# WT yeast gro inh: growth inhibition of WT yeast, mitochondrial fusion screen; 190,000 tested, 2.1% active; inhibition, % at 10 µM; mitochondrial fusion phenotypic screen, WT strain; AID 1362; in the data active = inhibition above about 58%; tested in S. cerevisiae
# RAM network inh: yeast RAM network inhibition | S. cerevisiae dse1pr::URA3 reporter, 5-FOA growth OD615, 2 d; analog-sensitive cbk1-as2 kinase mutant strain | inhibition, % at 50 µM | 190,000 tested, 1.8% active;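 active = inhibition above a set limit, 3 SD over mean compound inhibition, cut at about 8.4% in these data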;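 note: 0% = DMSO-only wells with no growth and 100% = 10 µM 1-NA-PP1 full growth; inhibition rescues growth on 5-FOA so higher OD means more RAM inhibition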
# CHOP inh: blocks CHOP induction under ER stress | CHO-K1 CHOP-promoter luciferase, tunicamycin-induced, 15-18 h | inhibition, % at 10 µM | 220,000 tested, 3.8% active;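 active = compounds that reduced the stress-induced luciferase reporter signal by more than about 70% of percent inhibition, limit read from the data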;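 note: 0% = tunicamycin plus vehicle and 100% = wells without tunicamycin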
# Starred values were filed as active, the others as inactive; / = not tested or not shown; ! = not confirmed by another sample.
SMILES,Lmaj promast,WT yeast gro inh,RAM network inh,CHOP inh
Cc1nc2ccc3nc(NC(=O)C4COc5ccccc5O4)sc3c2s1 (centres undefined),11.3,22.0,3.4,-12.0
COc1ccc(CC(=O)NC(=S)Nc2ccc(S(N)(=O)=O)cc2)cc1,-6.9,2.1,0.8,11.4
CC(=O)c1cccc(NC(=O)COc2cc3oc(=O)c(CC(C)O)c(C)c3cc2Cl)c1 (centres undefined),-6.1,-1.9,7.0,19.9
O=C(NCCCN1CCCC1=O)c1ccccc1NS(=O)(=O)c1ccc(Br)cc1,-4.9,1.3,-1.0,-9.9
C/C=C/C=N/NC(=O)CN(c1ccc(Br)cc1)S(=O)(=O)c1ccccc1,0.6,6.4,2.1,37.1
CC(C)(C)NC(=O)CSc1nc2ccc(NC(=O)CSc3nnc(N)s3)cc2s1,70.6*,-14.5,1.6,70.2*
CCCCC(c1nnnn1CC1CCCO1)N1CCN(c2ccccc2)CC1 (centres undefined),-2.3,-1.5,-0.5,10.8
CCC1CCCCN1CCCn1c(=S)[nH]c2ccccc2c1=O (centres undefined),97.2*,4.7,1.0,26.1
Cc1cc(N2CCOCC2)ccc1/C=C1\SC(=O)N(C(C)C)C1=O,5.0,-10.7,10.8*,56.0
COc1cc2c(cc1OC)-c1nnc(-c3ccco3)n1C1(CCCC1)C2,57.5*,3.4,0.1,27.5
CCCN1CCC(=NNc2ccc(C(=O)O)cc2)CC1,90.4*,4.0,1.4,32.8
COc1cccc(-c2nc3n(n2)C(c2ccc4c(c2)OCO4)C(C(N)=O)=C(C)N3)c1 (centres undefined),0.4,5.7,10.5*,7.4
CCN(c1ccccc1)S(=O)(=O)c1ccc(OC)c(NC(=O)CNCC(C)O)c1 (centres undefined),63.8*,4.6,-0.4,4.8
CC1CCN(S(=O)(=O)c2cc(C(=O)N3CCN(c4ncccn4)CC3)ccc2Br)CC1,85.3*,-6.6,0.8,38.5
CCCCCCOC(=O)/C=C/c1c(C)[nH]c(=O)[nH]c1=O,94.1*,0.9,1.9,36.6
CCOc1cccc(/C=N/Nc2ccc(S(=O)(=O)N(CC)CC)cn2)c1O,81.6*,5.2,2.0,51.6
O=C(NN1C(=O)C2C3C=CC(C3)C2C1=O)c1ccccc1 (centres undefined),-4.7,-8.2,3.1,-3.7
COc1ccc(OCC(=O)NNC(=O)c2ccccn2)cc1,-3.8,-19.6,-0.1,-13.6
C/C(=N\NC(=O)Cc1csc(N2CCOCC2)n1)c1ccc(Cl)c(Cl)c1,12.4,10.5,0.1,41.4
C/C=C/C(=O)OCC(=O)Nc1ccc(SC(F)F)cc1,-1.7,-14.2,0.1,13.3
CN1CCN(CCCN2c3ccccc3Sc3ccc(C(F)(F)F)cc32)CC1,85.5*,92.6*!,0.1,95.9*!
CCOC(=O)C1(Cc2ccccc2)CCCN(C2CCCC2)C1 (centres undefined),76.4*,-14.9,0.7,11.1
CCOC(=O)C1(Cc2ccccc2C)CCCN(C(=O)CCc2cccnc2)C1 (centres undefined),-0.7,3.7,0.7,-6.4
c1ccc2c(c1)Cc1cc(CN3CCOCC3)ccc1-2,20.7,10.6,1.2,2.1
Cc1ccccc1OCc1nc2ccccc2c(=O)n1/N=C/c1cn[nH]c1-c1ccc(Br)cc1,4.6,-1.6,4.4,21.3
SMILES,Lmaj promast,WT yeast gro inh,RAM network inh,CHOP inh
S=C(NCc1ccccc1)NCc1ccc(CNC(=S)NCc2ccccc2)cc1,10.2,2.5,4.3,1.4
Cc1ccc(-n2cc(S(=O)(=O)c3ccc(C)cc3)[nH]c2=O)cc1,1.1,-6.9,5.4,11.9
C/C(=N/NC(=O)CNC(=O)Cc1ccccc1)c1ccco1,63.2*,-15.2,1.5,22.4
OCCN1CCN(c2ncnc3c2c(-c2ccccc2)cn3-c2ccc(F)cc2)CC1,22.3,5.8,1.8,-35.9
Cc1ccc(NC(=O)CSc2nc3ccccc3c(=O)n2CCCC(=O)NCCCN2CCOCC2)cc1C,2.8,4.6,-0.6,-9.2
OCC1(CCCc2ccccc2)CCN(Cc2cc(F)ccc2F)CC1,82.8*,7.8,0.2,2.1
NS(=O)(=O)c1ccc(CCn2c(=S)[nH]c3ccccc3c2=O)cc1,/,/,/,31.1
O=C(c1cc2sccc2n1Cc1ccccc1)N1CCCc2ccccc21,63.1*,13.0,2.6,32.0
Cn1cc(-c2nnc(-c3ccccc3)o2)c2ccccc21,-2.0,11.4,7.1,19.7
S=c1[nH]nc(-c2cc3ccccc3o2)n1Cc1ccccc1,-0.7,65.4*,2.0,0.6
CN(Cc1ccccc1)CC(O)COc1ccc(CNCc2cccnc2)cc1 (centres undefined),80.9*,1.5,3.7,10.0
CCCCC(=O)Nc1cccc(-c2nc3ncccc3o2)c1,100.0*,3.8,0.0,11.7
Cc1cc(C)nc(SCc2ccc(C(=O)N/N=C/c3ccccn3)cc2)n1,90.9*,12.6,3.3,-9.7
